Test results reported in PubChem BioAssay AID720697 (Broad Institute, 2013).
Potency and affinity values are given separately. Inconclusive results are not listed. A call without a number means that no potency is given here. Unmarked numbers belong to inactive results. Calls of active or inactive are those of the source.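 Rule for the calls: active = signal loss with fitted half-maximal concentration at or below twice the top valid tested dose in every test run; inconclusive = runs disagree, flat 30 to 70% signal loss, or poor fit; inactive = all runs flat, opposite direction, or potency beyond limit.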

Experiment: general mammalian cell viability loss – inhibitor set, cherry-pick, set 2, cytotoxicity control for miR-122 modulator project, dose response (AID 720697)
Details: HEK293T viability, CellTiter-Glo luminescence, 48 h; series mostly up to 26 µM

Row | SMILES | outcome | activity change, negative = cytotoxicity
1 | COC(=O)C[C@H]1CC[C@@H]2[C@@H](COc3ccc(NC(=O)c4cscn4)cc3C(=O)N2C)O1 | inactive | 
2 | COc1ccc(S(=O)(=O)Nc2cccc3c2O[C@H](CN(C)CC2CCCCC2)[C@@H](C)CN([C@H](C)CO)C3=O)cc1 | inactive | 
3 | CCCNC(=O)C[C@H]1CC[C@H]2[C@@H](COc3ccc(NC(=O)c4cc(F)cc(F)c4)cc3C(=O)N2C)O1 | inactive | 
4 | COCCNC(=O)C[C@@H]1CC[C@@H]2[C@H](COc3ccc(NS(=O)(=O)c4ccc(Cl)cc4)cc3C(=O)N2C)O1 | inactive | 
5 | COCC(=O)NC[C@H]1N[C@H](CO)[C@H]1c1ccc(C2=CCCC2)cc1 | inactive | 
6 | Cc1cc(C(F)F)n2ncc(C(=O)NCCc3ccccc3Cl)c2n1 | inactive | 
7 | CC(C)NC(=O)N(C)C[C@H]1Oc2cc(C#C[C@H](C)O)ccc2S(=O)(=O)N([C@@H](C)CO)C[C@H]1C | inactive | 
8 | CCC(=O)N1[C@H](CN(C(C)C)S(C)(=O)=O)[C@H](c2ccccc2)[C@@H]1CO | inactive | 
9 | COC(=O)c1nn(-c2ccccc2)c(Sc2ccc(Cl)cc2)c1/C=N/O | inactive | 
10 | Cc1cccc(-n2ncc(Cl)c(Cl)c2=O)c1 |  | -3.19% [at 6 µM]
11 | CC(=O)N(C[C@@H]1N[C@@H](CO)[C@H]1c1ccc(-c2ccccc2)cc1)C(C)C | inactive | 
12 | N#CCc1c(C#N)c(N)nc(N2CCN(S(=O)(=O)c3ccccc3)CC2)c1C#N | inactive | 
13 | COc1cccc(C(=O)Nc2ccc3c(c2)C(=O)N(C)[C@H]2CC[C@H](CC(=O)NCc4ccc(F)cc4)O[C@@H]2CO3)c1 | inactive | 
14 | COC(=O)C[C@H]1CC[C@@H]2[C@@H](COc3ccc(NC(=O)c4cnccn4)cc3C(=O)N2C)O1 | inactive | 
15 | CNC(=O)C[C@@H]1CC[C@H]2[C@@H](COc3ccc(NC(=O)c4ccc(C(F)(F)F)cc4)cc3C(=O)N2C)O1 | inactive | 
16 | CO[C@H]1CN(C)C(=O)c2ccc(NS(C)(=O)=O)cc2OC[C@H](C)N(C(=O)CN(C)C)C[C@H]1C | inactive | 
17 | Cc1cc(C(=O)N/N=C/c2cc(Br)ccc2OC(=O)c2ccccc2)n[nH]1 | inactive | 
18 | Cc1nc(C)c(C(=O)Nc2ccc(Oc3ccccc3)cc2)o1 | inactive | 
19 | COCC(=O)Nc1ccc2c(c1)C(=O)N(C)[C@@H]1CC[C@H](CC(=O)NC3CCCC3)O[C@H]1CO2 | inactive | 
20 | CNC(=O)C[C@H]1CC[C@H]2[C@@H](COc3ccc(NC(=O)c4cccc(OC)c4)cc3C(=O)N2C)O1 | inactive | 

Row | SMILES | outcome | activity change, negative = cytotoxicity
21 | CCNC(=O)Nc1ccc2c(c1)C(=O)N(C)[C@H]1CC[C@H](CC(=O)NCCOC)O[C@@H]1CO2 | inactive | 
22 | CN1C(=O)c2cc(NC(=O)c3cccs3)ccc2OC[C@@H]2O[C@@H](CC(=O)N3CCOCC3)CC[C@H]21 | inactive | 
23 | C[C@@H]1CN([C@@H](C)CO)C(=O)c2cccc(NS(C)(=O)=O)c2O[C@H]1CN(C)S(=O)(=O)c1ccc(Cl)cc1 | inactive | 
24 | C/C=C/c1ccc2c(c1)O[C@@H](CN(C)CC1CCCC1)[C@H](C)CN([C@@H](C)CO)S2(=O)=O | inactive | 
25 | CCCNC(=O)N1C[C@@H]2[C@H](c3ccccc31)[C@@H](CO)N2C(=O)C1CCOCC1 | inactive | 
26 | COC(=O)C[C@H]1CC[C@@H]2[C@@H](COc3ccc(NC(=O)Nc4ccc(Cl)cc4)cc3C(=O)N2C)O1 | inactive | 
27 | CNC(=O)C[C@H]1CC[C@H]2[C@H](COc3ccc(NC(=O)c4cccc(F)c4)cc3C(=O)N2C)O1 | inactive | 
28 | CNC(=O)C[C@@H]1CC[C@@H]2[C@@H](COc3ccc(NC(=O)Cc4cccs4)cc3C(=O)N2C)O1 | inactive | 
29 | C[C@@H]1CN([C@@H](C)CO)C(=O)c2cc(NC(=O)Nc3cccc4ccccc34)ccc2O[C@@H](C)CCCCO[C@H]1CN(C)CC1CCCCC1 | inactive | 
30 | O=C(c1cccc(F)c1)N1C[C@@H]2[C@H](c3ccccc31)[C@H](CO)N2C(=O)Cc1ccccc1 | inactive | 
31 | COC(=O)C[C@@H]1CC[C@H]2[C@@H](COc3ccc(NC(=O)Nc4ccccc4C)cc3C(=O)N2C)O1 | inactive | 
32 | C[C@@H]1CN([C@H](C)CO)S(=O)(=O)c2ccc(/C=C/c3ccccc3)cc2O[C@@H]1CN(C)C(=O)c1cccnc1 | inactive | 
33 | CC(C)NC(=O)N1[C@H](CO)[C@@H](c2ccccc2)[C@@H]1CNC(=O)CN(C)C | inactive | 
34 | CCNC(=O)C[C@H]1CC[C@@H]2[C@@H](COc3ccc(NC(=O)Nc4cccc(Cl)c4)cc3C(=O)N2C)O1 | inactive | 
35 | CN(C)CCCNC(=O)C[C@H]1CC[C@H]2[C@H](COc3ccc(NC(=O)c4cccc(F)c4)cc3C(=O)N2C)O1 | inactive | 
36 | O=C(COc1ccccc1F)N1CCc2ccccc2C1 | inactive | 
37 | CC(=O)c1cccc(S(=O)(=O)NCC2CCCCC2)c1 | inactive | 
38 | CC(=O)N1[C@H](CN(C)S(=O)(=O)c2ccccc2)[C@H](c2ccccc2)[C@@H]1CO | inactive | 
39 | C/C=C/c1ccc([C@H]2[C@@H](CO)N(Cc3ccccn3)[C@@H]2CNC(=O)CC)cc1 | inactive | 
